From PubChem BioAssay AID422 (Emory University Molecular Libraries Screening Center, 2006)
About 310 (0.19%) of roughly 160,000 compounds were called active. This excerpt belongs to a sample that is enriched for actives. A number with no mark means an inactive call. No stated cut-off is given here; in the data, active means inhibition above about 30%; inactive means the rest.

The molecules below were run against 14-3-3 protein gamma (Homo sapiens) (UniProt P61981) (assay: modulators of 14-3-3 gamma protein binding, primary screen, biochemical, fluorescence polarization (AID 422;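 further: 0% = protein plus tracer without compound and 100% = blank with tracer alone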)). Settings: FP, 14-3-3gamma / TMR-pS259-Raf peptide binding; at 40 µM; hits give high values.
Chain of 14-3-3 protein gamma (Homo sapiens) (P61981 whole entry, looked up): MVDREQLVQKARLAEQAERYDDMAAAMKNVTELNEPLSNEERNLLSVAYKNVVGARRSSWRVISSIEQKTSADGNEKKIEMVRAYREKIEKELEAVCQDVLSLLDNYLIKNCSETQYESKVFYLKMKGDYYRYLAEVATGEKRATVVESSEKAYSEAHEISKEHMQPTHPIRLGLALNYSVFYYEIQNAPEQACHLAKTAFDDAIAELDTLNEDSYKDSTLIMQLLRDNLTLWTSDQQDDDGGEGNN

SMILES	inhibition
CCCCc1nc(N)c(C#N)c(-c2ccccc2Cl)c1CCC	-5.82%
COc1cccc(-c2nn(C)c3sc(C(=O)NCCCOC(C)C)cc23)c1	-12.3%
COc1cc(N=Cc2c(O)[nH]c3ccccc23)cc(OC)c1OC	1.7%
CN(C(N)=O)C1CCS(=O)(=O)C1 (centres undefined)	2.31%
Cc1[nH]c2ccccc2c1C=Nc1ccc(O)cc1	121% (active)
Cc1c(Cl)cccc1N1C(=O)C2C3c4ccccc4C(c4ccccc43)C2C1=O (centres undefined)	1.55%
Cc1ccc2nc(-c3cc(NC(=O)c4cc(Cl)ccc4[N+](=O)[O-])ccc3Cl)oc2c1	-15.8%
Cc1cc2c(c(=O)[nH]1)C(=O)NC2=O	-1.31%
Cc1ccc2nc3c(nc2c1)C(=O)c1ccccc1C3=O	-16.2%
COC(=O)c1ccc(NC(=O)c2ccco2)cc1	-6.08%
O=C1NCCCC1C(=O)NC1CCCCC1 (centres undefined)	-10.1%
Cc1c(-c2nc3ccccc3c(=O)[nH]2)sc2nc(-c3ccccc3)nc(N)c12	-34.5%
S=c1[nH]ncn1-c1cccnc1	40.8% (active)
O=C(NCCn1cc(SCc2cccc(F)c2)c2ccccc21)c1ccccc1F	0.8%
CCc1sc(-c2cc3cccc(OC)c3oc2=O)nc1-c1ccc(C)cc1	-56.6%
CC1=C(C(=O)OCCc2ccccc2)C(c2cccc([N+](=O)[O-])c2)NC(=O)N1 (centres undefined)	-4.75%
O=c1oc2ccc(Cl)cc2cc1-c1cn2cc(Cl)cc(Cl)c2n1	-12.1%
O=C(CC1Sc2ccccc2NC1=O)NCCCSC1CCCCC1 (centres undefined)	5.8%
CC(C)(c1ccc(NC(=O)C(F)(F)F)cc1)c1ccc(NC(=O)C(F)(F)F)cc1	-13.8%
O=C(O)c1ccc(N2NC(c3ccccc3)=CC2O)cc1 (centres undefined)	-4.41%

SMILES	inhibition
CN(C)/C=C1/C(=O)Nc2ccccc21	-2.07%
CCSCCSc1nc(C)cc(C)n1	-17.9%
Cc1ccc(-c2csc(Nc3ccccc3)n2)c(C)c1	-4.17%
CN(CCC#N)C(=O)CN1C(=O)COc2ccc(C(C)(C)C)cc21	2.44%
Cc1ccccc1N=Cc1cccc([N+](=O)[O-])c1O	5.41%
COc1ccc(C2C=C(c3ccc(-c4ccccc4)cc3)Nc3ncnn32)cc1 (centres undefined)	-7.71%
CN1C(=O)c2ccccc2C(C(=O)N2CCC(Cc3ccccc3)CC2)C1c1c[nH]c2ccccc12 (centres undefined)	6.73%
NC(=O)C1CCN(C(=O)c2ccc3nc4ccccc4c(=O)n3c2)CC1	12.3%
Cc1ccc2c(=O)c(CN3CCOCC3)c(C)[nH]c2c1C	-4.4%
Cc1cc(N2CC(C)CC(C)C2)nc2ccc([N+](=O)[O-])cc12 (centres undefined)	-9.05%
O=C(Nc1cccc2c1C(=O)c1ccccc1C2=O)c1ccccc1Br	-33.2%
O=C(Nc1ccc(-c2nnc(-c3ccccc3)o2)cc1)C1CCCO1 (centres undefined)	5.13%
O=C(NC1CCCCCCCCCCC1)c1cnc2n(c1=O)CCS2	-1.96%
CCOc1ccc(S(=O)(=O)N2CCC(C)CC2)c2ccccc12	-10.1%
C=C(C)Cn1c(-c2ccc(N(C)C)cc2)nc2ccccc21	-2.28%
Cc1cc(N2CCOCC2)nc2ccc(NC(=O)c3ccc(F)cc3)cc12	-5.58%
CCNc1cc(Nc2ccccc2)c2c3c(onc13)-c1ccccc1C2=O	-69.4%
COc1ccc(C2Nc3ccccc3NC3=C2C(=O)CC(c2cccc([N+](=O)[O-])c2)C3)cc1 (centres undefined)	0.48%
COc1ccc(-n2ncc3c(N4CCc5ccccc54)ncnc32)cc1	-7.74%
CN(Cc1ccccc1)S(=O)(=O)c1ccc2c(c1)CCN2C(=O)C1CCC1	-4.53%

SMILES	inhibition
Cc1ccc(CNC(=O)CN2CCN(Cc3ccc(Cl)cc3)C2=O)cc1	-3.75%
COc1ccc(C2C(C(=O)c3cccs3)=C(O)C(=O)N2CCN(C)C)cc1 (centres undefined)	11.4%
CC(C)CCOC(=O)c1c2c(n3ccccc13)C(=O)c1ccccc1C2=O	34.6% (active)
C(=N\n1cnnc1)/c1cccnc1	-6.33%
COc1ccc(CN2CCN(S(=O)(=O)c3cc(Br)c(Br)s3)CC2)c(OC)c1OC	-1%
COC(=O)c1ccc2c(c1N)C(=O)c1ccccc1C2=O	-200%
COc1ccc(CSc2n[nH]c(C)n2)cc1Cl	-0.37%
Cc1cc(NCCN2CCCCCC2)n2c(nc3ccccc32)c1C#N	-60.5%
Cn1ccnc1SCC(=O)Nc1ccc(F)cc1	-12.9%
COc1ncnc2c1N=C1CC(C)(C)CC(N)=C1S2	56.3% (active)
CCOC(=O)C1CCN(S(=O)(=O)c2ccc(I)cc2)CC1	-2.44%
Cc1ccc(Cl)cc1N1C(=O)C(N2C(=O)c3ccc([N+](=O)[O-])cc3C2=O)C1c1cccc(F)c1 (centres undefined)	-4.78%
O=C(Nc1nc2ccccc2n1CCOc1ccccc1)c1cccs1	8.38%
CC1CN(C)C(C)CC1OC(=O)c1ccco1 (centres undefined)	34.5% (active)
COc1ccc(-c2nc(CS(=O)CC(=O)N3CCc4ccccc4C3)c(C)o2)cc1 (centres undefined)	-4.26%
CCOc1ccc(S(=O)(=O)NC2CCCC2)c2cccnc12	-6.1%
O=C(NCCN1CCCC1)C1CCC(CNS(=O)(=O)c2ccc(Cl)cc2)CC1 (centres undefined)	1.41%
COc1ccc(N2C(=O)CCC(C(=O)Nc3ccc(Br)cc3C)C2c2ccc(OC)c(OC)c2)cc1 (centres undefined)	-9.11%
CC(=O)OCC#CCSc1nc2ccccc2o1	-1.9%
